Screening data: PubChem, several laboratories
LANA-H2B inh = blocks KSHV LANA binding to histone H2A/H2B | cell-free LANA-H2A/H2B peptide, fluorescence polarization | inhibition, % (no concentration beside the values) | 320,000 compounds, 0.6% hits; in the data active = inhibition mostly above about 10%, no sharp cut-off; inactive = mostly below about 6.7%
Target sequence (Q9QR71 whole entry, looked up): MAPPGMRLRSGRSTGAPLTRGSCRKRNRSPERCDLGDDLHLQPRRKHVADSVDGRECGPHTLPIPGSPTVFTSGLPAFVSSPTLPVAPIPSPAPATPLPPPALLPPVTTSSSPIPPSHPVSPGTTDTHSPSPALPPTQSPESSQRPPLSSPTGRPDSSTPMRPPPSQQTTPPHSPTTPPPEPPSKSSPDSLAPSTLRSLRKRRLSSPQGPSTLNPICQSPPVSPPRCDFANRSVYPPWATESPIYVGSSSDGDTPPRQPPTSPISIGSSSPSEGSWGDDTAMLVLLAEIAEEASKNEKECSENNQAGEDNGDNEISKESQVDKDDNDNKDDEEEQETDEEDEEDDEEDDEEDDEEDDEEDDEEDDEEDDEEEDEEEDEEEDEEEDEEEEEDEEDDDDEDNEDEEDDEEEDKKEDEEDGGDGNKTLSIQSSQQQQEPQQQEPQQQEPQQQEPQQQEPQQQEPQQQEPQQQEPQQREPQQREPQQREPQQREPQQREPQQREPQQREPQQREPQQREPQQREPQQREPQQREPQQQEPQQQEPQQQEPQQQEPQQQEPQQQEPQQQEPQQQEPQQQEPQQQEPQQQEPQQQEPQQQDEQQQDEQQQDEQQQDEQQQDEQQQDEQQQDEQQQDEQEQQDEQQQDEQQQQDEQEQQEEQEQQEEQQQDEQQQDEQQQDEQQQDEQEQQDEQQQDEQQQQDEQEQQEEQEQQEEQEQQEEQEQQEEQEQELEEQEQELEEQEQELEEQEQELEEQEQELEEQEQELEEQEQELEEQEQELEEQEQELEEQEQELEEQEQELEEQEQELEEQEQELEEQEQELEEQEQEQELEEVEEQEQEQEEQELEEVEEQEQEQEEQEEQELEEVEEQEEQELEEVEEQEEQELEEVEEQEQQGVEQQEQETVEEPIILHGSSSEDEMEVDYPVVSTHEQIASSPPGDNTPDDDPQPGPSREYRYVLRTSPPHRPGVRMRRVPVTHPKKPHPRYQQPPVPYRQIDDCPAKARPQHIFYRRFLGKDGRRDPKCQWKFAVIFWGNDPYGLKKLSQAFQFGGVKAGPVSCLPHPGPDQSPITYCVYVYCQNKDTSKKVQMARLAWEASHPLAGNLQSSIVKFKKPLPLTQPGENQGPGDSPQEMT
EBNA-1 inh = blocks EBNA-1 binding to DNA | 300,000 compounds, 0.34% hits | inhibition, % at 14.8 µM | EBNA-1 DNA binding, fluorescence polarization; in the data active = inhibition above about 28%
LYPLA1 counter = counter-screen for PME1 inhibitors: inhibitors of human LYPLA1 | recombinant LYPLA1, FP-Rh probe fluorescence polarization | inhibition, % at 5.9 µM | 320,000 compounds, 0.16% hits;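 active = inhibition above the mean of all tested compounds plus 3 SD, set per campaign, cut at about 14% in these data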;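 also: inhibitors block serine hydrolase probe labeling of LYPLA1 so polarization falls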
LYPLA2 counter = LYPLA2 (human) inhibition in PME1 counter-screen; O95372; recombinant LYPLA2, FP-Rh probe fluorescence polarization; inhibition, % at 5.9 µM; 320,000 compounds, 0.38% hits; AID 2177;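 active = inhibition above the screen-wide mean plus 3 SD, limit set per campaign, cut at about 26% in these data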
ZTA DNA inh = ZTA (EBV) inhibition in EBNA-1 counter-screen; 320,000 compounds, 0.15% hits; ZTA-DNA binding, fluorescence polarization; AID 2234; inhibition, % at 11 µM; P03206; in the data active = inhibition above about 33%
LYPLA1 conf = LYPLA1 (human) inhibition, confirmation counter-screen. shares compounds with LYPLA1 counter. recombinant LYPLA1, FP-Rh probe fluorescence polarization. inhibition, % at 5.9 µM. 480 compounds, 69% hits. AID 2233;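 active = mean inhibition across replicates above the hit cutoff set in the primary screen, cut at about 15% in these data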;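 also: loss of FP-Rh probe labeling of LYPLA1 seen as lower polarization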
Numbers stand for hits; ! = not confirmed by another sample. A selection: hits, their analogues and other compounds. The true share with any hit is near 1.4%.

C=CCOc1ccc(Br)cc1CNC(C)(C)C was read as LANA-H2B inh inactive, EBNA-1 inh inactive, LYPLA1 counter 18, LYPLA2 counter inactive, ZTA DNA inh inactive and LYPLA1 conf inactive.
CCOC(=O)C1CCCN(C(=O)CNC(=O)c2ccc(Br)o2)C1 (stereo unspecified) was read as LANA-H2B inh inactive.
CC(=O)c1ccc(N2CCN(C(=O)c3cccc(Oc4ccccc4)c3)CC2)cc1 was read as LANA-H2B inh inactive, EBNA-1 inh inactive, LYPLA1 counter 48, LYPLA2 counter 67, ZTA DNA inh inactive and LYPLA1 conf 62.
COc1cc(/C=N/N2CCN(Cc3ccc(Cl)cc3)CC2)cc(Br)c1O was read as LANA-H2B inh inactive, EBNA-1 inh inactive, LYPLA1 counter 49, LYPLA2 counter inactive, ZTA DNA inh inactive and LYPLA1 conf 54.
COc1ccccc1/C=C/C=N/N1CCN(Cc2ccc(Cl)cc2)CC1 was read as LANA-H2B inh inactive, EBNA-1 inh inactive, LYPLA1 counter 19, LYPLA2 counter inactive, ZTA DNA inh inactive and LYPLA1 conf 26.
CCOC(=O)C1(O)CSc2nc3sc(C(=O)O)c(C)c3c(=O)n21 (stereo unspecified) was read as LANA-H2B inh inactive, EBNA-1 inh inactive, LYPLA1 counter 14, LYPLA2 counter inactive, ZTA DNA inh inactive and LYPLA1 conf inactive.
`CC(=O)c1cc(C)ccc1OC(=O)c1ccncc1` gave LANA-H2B inh inactive, EBNA-1 inh inactive, LYPLA1 counter inactive, LYPLA2 counter inactive and ZTA DNA inh inactive.
`Cc1cc(Nc2ccc(O)cc2)ccc1N` gave LANA-H2B inh inactive, LYPLA1 counter 16, LYPLA2 counter inactive, ZTA DNA inh inactive and LYPLA1 conf inactive.
`O=C(CCCCCN1C(=O)c2ccccc2C1=O)Oc1ccc2c3c(c(=O)oc2c1)CCC3` gave LANA-H2B inh inactive, EBNA-1 inh inactive, LYPLA1 counter 32, LYPLA2 counter inactive, ZTA DNA inh inactive and LYPLA1 conf 51.
For Cc1ccc(C(=O)NCCCN2CCOCC2)c(C)c1 the results were LANA-H2B inh inactive, EBNA-1 inh inactive, LYPLA1 counter inactive, LYPLA2 counter inactive and ZTA DNA inh inactive.
Screening COc1ccc(OC)c2c1C(=O)c1ccccc1C2=O returned LANA-H2B inh inactive, EBNA-1 inh inactive, LYPLA1 counter 22, LYPLA2 counter inactive, ZTA DNA inh inactive and LYPLA1 conf inactive.
`COC1CCCN(C(=O)c2cccc(OC3CCN(S(C)(=O)=O)CC3)c2)C1` (stereo unspecified) gave LANA-H2B inh inactive, EBNA-1 inh inactive, LYPLA1 counter inactive, LYPLA2 counter inactive and ZTA DNA inh inactive.
For O=C(COC(=O)C1CC2C=CC1C2)Nc1cccc(S(=O)(=O)N2CCCCCC2)c1 (stereo unspecified) the results were LANA-H2B inh inactive, EBNA-1 inh inactive, LYPLA1 counter 37, LYPLA2 counter inactive, ZTA DNA inh inactive and LYPLA1 conf 46.
Screening CCN(CC)c1ccc(/C=C(\C#N)C(=O)c2ccc(Br)cc2)cc1 returned LANA-H2B inh inactive, EBNA-1 inh inactive, LYPLA1 counter 32, LYPLA2 counter inactive, ZTA DNA inh inactive and LYPLA1 conf 77.
`O=C1CCC([N+](=O)[O-])C(c2ccc(-c3ccccc3)cc2)N1` (stereo unspecified) gave LANA-H2B inh inactive, EBNA-1 inh inactive, LYPLA1 counter 22, LYPLA2 counter inactive, ZTA DNA inh inactive and LYPLA1 conf 24.
For CCC(=O)Nc1cccc(-c2cc3ccccc3oc2=O)c1 the results were LANA-H2B inh inactive, EBNA-1 inh inactive, LYPLA1 counter inactive, LYPLA2 counter inactive and ZTA DNA inh inactive.
Screening C=C[C@]1(C)C[C@@H](OC(=O)CSCCN(CC)CC)[C@]2(C)C(C)CC[C@]3(CCC(=O)[C@H]32)[C@@H](C)[C@@H]1O (stereo partly specified) returned LANA-H2B inh inactive, EBNA-1 inh inactive, LYPLA1 counter 15!, LYPLA2 counter inactive, ZTA DNA inh inactive and LYPLA1 conf inactive.
COC(=O)c1[nH]c2cc(OC)ccc2c1NC(=O)CN1CCN(c2cccc(C)c2)C(C)C1 (stereo unspecified) was read as LANA-H2B inh inactive, EBNA-1 inh inactive, LYPLA1 counter 42, LYPLA2 counter inactive, ZTA DNA inh inactive and LYPLA1 conf 48.
For COCCNC(=O)/C(C#N)=C/c1ccc(OCc2ccccc2)cc1 the results were LANA-H2B inh inactive, EBNA-1 inh inactive, LYPLA1 counter inactive, LYPLA2 counter inactive and ZTA DNA inh inactive.
C=C(C)Cn1c(CN(C)Cc2ccccc2)nc2c1c(=O)n(C)c(=O)n2C was read as LANA-H2B inh inactive, EBNA-1 inh inactive, LYPLA1 counter inactive, LYPLA2 counter inactive and ZTA DNA inh inactive.
CC1=CC(C)(C)N2C(=O)C(=Nc3ccc(O)cc3)c3cccc1c32 was read as LANA-H2B inh inactive, EBNA-1 inh inactive, LYPLA1 counter 17, LYPLA2 counter inactive, ZTA DNA inh inactive and LYPLA1 conf inactive.
Screening Cc1cc(NC(=O)/C(C#N)=C/c2ccco2)n(-c2ccccc2)n1 returned LANA-H2B inh inactive, EBNA-1 inh inactive, LYPLA1 counter inactive, LYPLA2 counter inactive and ZTA DNA inh inactive.
Screening COc1ccc(S(=O)(=O)Nc2ccc(Cc3ccncc3)cc2)cc1OC returned LANA-H2B inh inactive, EBNA-1 inh inactive, LYPLA1 counter 20, LYPLA2 counter inactive, ZTA DNA inh inactive and LYPLA1 conf 28.
O=C(COC(=O)C1CC2C=CC1C2)Nc1cccc(S(=O)(=O)N2CCCCC2)c1 (stereo unspecified) was read as EBNA-1 inh inactive, LYPLA1 counter 16, LYPLA2 counter inactive, ZTA DNA inh inactive and LYPLA1 conf 28.
For O=C(O)CCCCCCCCCCCc1ccccc1 the results were LANA-H2B inh inactive, EBNA-1 inh inactive, LYPLA1 counter 18, LYPLA2 counter inactive, ZTA DNA inh inactive and LYPLA1 conf 27.
CCCCOC(=O)c1ccc(NC(=O)C(=O)NCCN(C)C)cc1 was read as LANA-H2B inh inactive, EBNA-1 inh inactive, LYPLA1 counter inactive, LYPLA2 counter inactive and ZTA DNA inh inactive.
Screening CCOC(=O)C1CCN(S(=O)(=O)c2ccc(Cl)s2)CC1 returned LANA-H2B inh inactive, EBNA-1 inh inactive, LYPLA1 counter inactive, LYPLA2 counter inactive and ZTA DNA inh inactive.
Screening COc1ccc(N2CCN(C3CCCN(S(=O)(=O)c4ccc(C)cc4C)C3)CC2)cc1 (stereo unspecified) returned LANA-H2B inh inactive, EBNA-1 inh inactive, LYPLA1 counter inactive, LYPLA2 counter inactive and ZTA DNA inh inactive.
For CN1CCN(C2=NC(=O)/C(=C/c3cn[nH]c3-c3ccccc3)S2)CC1 the results were LANA-H2B inh inactive, EBNA-1 inh inactive, LYPLA1 counter inactive, LYPLA2 counter inactive and ZTA DNA inh inactive.
Screening COc1ccc(N)c2c1C(=O)c1ccccc1C2=O returned EBNA-1 inh inactive, LYPLA1 counter 20, LYPLA2 counter inactive, ZTA DNA inh inactive and LYPLA1 conf 14.
Screening O=C(Nc1ccccc1C(=O)O)c1ccc(Br)c(S(=O)(=O)NCc2ccccc2)c1 returned LANA-H2B inh inactive, EBNA-1 inh inactive, LYPLA1 counter inactive, LYPLA2 counter inactive and ZTA DNA inh inactive.
